# Screens deposited in PubChem by National Center for Advancing Translational Sciences (NCATS).
# VP16 counter: counter-screen for ROR gamma inhibitors: Gal4-VP16 reporter | Drosophila S2 Gal4-VP16 UAS-luciferase, luminescence, 20 h | Potency, µM (series often up to 53.6 µM), inactives show at the highest dose activity, negative = inhibition, hits mostly inhibitors | actives 3.5% (n = 310,000);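 also: Gal4-VP16 expression switched on by copper sulfate through the metallothionein promoter; % is scaled to controls: 0 for no effect and ±100 for the full control effect; nearly all actives have a fitted effect of over 50% in size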
# ELG1 repair inh: ELG1-dependent DNA repair inhibition; HEK293T ELG1-luciferase reporter, luminescence, 16 h; DNA damage induced by 5-fluorouridine; actives 2.3% (n = 330,000); Potency, µM (highest dose often 46.1 µM), inactives show at the top dose activity change, negative = inhibition, most hits filed as inhibitors; also: % is scaled to controls: 0 for no effect and ±100 for the full control effect; nearly all actives have a fitted effect of over 55% in size
#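 Overnight (16 hr) co-exposure of 2,000 cells/well to 5-fluorouridine and compound at 37 °C preceded detection. Luciferase was quantified via ONE-Glo luminescence; loss of signal denotes inhibition.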
# RORg inh: inhibitors of mouse ROR gamma transcriptional activity; Drosophila S2 Gal4-RORgamma UAS-luciferase reporter, 20 h; actives 5.4% (n = 310,000); AID 2551; Potency, µM (titrated, usually from 53.6 µM), inactives show top-dose activity change, negative = inhibition, usual class: inhibitors; also: % is scaled to controls: 0 for no effect and ±100 for the full control effect; nearly all actives have a fitted effect of over 60% in size
# Target sequence (P51450 whole entry, looked up, the tested form may be a part): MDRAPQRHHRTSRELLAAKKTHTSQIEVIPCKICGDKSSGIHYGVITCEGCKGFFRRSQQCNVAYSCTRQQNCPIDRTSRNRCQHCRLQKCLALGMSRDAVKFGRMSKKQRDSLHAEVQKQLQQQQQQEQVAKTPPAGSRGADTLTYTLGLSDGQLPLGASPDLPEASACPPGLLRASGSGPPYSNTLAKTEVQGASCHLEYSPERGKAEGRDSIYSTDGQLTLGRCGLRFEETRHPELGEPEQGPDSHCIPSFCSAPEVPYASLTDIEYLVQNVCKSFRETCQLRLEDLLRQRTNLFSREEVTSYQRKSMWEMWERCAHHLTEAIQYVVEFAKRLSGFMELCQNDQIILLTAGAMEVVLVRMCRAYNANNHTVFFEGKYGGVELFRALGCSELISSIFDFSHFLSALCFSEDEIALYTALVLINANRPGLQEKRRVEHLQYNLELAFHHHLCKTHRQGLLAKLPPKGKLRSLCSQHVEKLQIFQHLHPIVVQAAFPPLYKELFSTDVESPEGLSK
#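 Schneider cells (Drosophila), stable Gal4 DBD–ROR gamma + UAS-luc; 1 hr cmpd preincubation; Cu2+ induction 700 uM final; 20 hr ambient; luminescence.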
# MCF10A rereplic: DNA re-replication induction in MCF 10a cells. actives 2.9% (n = 350,000). Potency, µM (titrated, usually from 46.1 µM), inactives show top-dose activity, positive = re-replication, actives largely listed as activators. MCF 10A DNA re-replication, Hoechst nuclear intensity, 48 h; also: % of control where 0% means no effect; nearly all actives have a fitted effect of over 50% in size
# SW480 rerep: inducers of DNA re-replication in SW480 colon cancer cells; SW480 DNA re-replication, Hoechst DNA content imaging, 48 h; Potency, µM (doses to about 46.1 µM), inactives show top-dose re-replication activation, usual class: activators; actives 1.8% (n = 340,000); AID 624297; also: % of control where 0% means no effect; nearly all actives have a fitted effect of over 55% in size
#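 DNA re-replication was detected as more nuclei of elevated Hoechst intensity after 48 hr exposure to compound (23 nL pinned per well of 250 cells).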
# Starred values were filed as active, the others as inactive; ? = inconclusive; nt = no result given; [ ] = another dose, or the depositor's remark. Sampled rows, rich in hits. Any-hit rate of the full collection: about 10%. Calls follow the shape of the dose curve; as a rule, active = well fitted curve in the direction sought with a large enough effect; inconclusive = small, poorly fitted or top-dose-only effect, or another doubt; inactive = no such curve, though single readings can be large; an effect the other way counts as inactive or inconclusive. Potency is read from the fitted curve at half-maximal effect.
SMILES,VP16 counter,ELG1 repair inh,RORg inh,MCF10A rereplic,SW480 rerep
O=C(/C=C/c1ccc(Cl)cc1)NC(=S)Nc1ccc(CN2CCOCC2)cc1,6.31µM*,21.5%,3.98µM*,20.6µM*,22.2%
NC(=O)c1ccc(NC(=O)CSc2cn(CC(=O)N3CCOCC3)c3ccccc23)cc1,-7.1%,14.0%,-1.1%,10.6%,12.2%
COc1ccc(C(CCN2CCCCC2)c2c(OC)cc(OC)c3c(-c4ccccc4)cc(=O)oc23)cc1 (stereo unspecified),?,-5.2%,?,?,1.64µM*
CSc1nnc(-c2ccccc2SC)o1,6.4%,18.0%,-2.4%,1.9%,-1.5%
O=C(CCC(=O)c1ccc(F)cc1)Nc1cccc(Br)c1,0.1%,7.8%,-1.7%,-4.9%,-8.9%
Cc1ccc(C(C2=C(O)CC(C)(C)CC2=O)C2C(=O)CC(C)(C)CC2=O)s1 (stereo unspecified),9.9%,19.0%,11.5%,23.1µM*,?
CCc1ccc(S(=O)(=O)Nc2nccs2)cc1,-6.0%,7.1%,-4.0%,?,-1.4%
COc1cccc(/C=C2/SC(=S)N(CCCC(=O)Nc3ccc(O)cc3)C2=O)c1,0.355µM*,-23.9%,0.355µM*,8.5%,?
Cc1ccc(S(=O)(=O)NC(=O)NC2CCCCC2)cc1,-1.5%,nt,7.5%,-0.1%,-1.7%
O=C(O)CCCC(=O)N1CCN(c2nc(-c3ccccc3)c3ccccc3n2)CC1,0.5%,0.4%,15.8%,5.7%,?
O=S(=O)(c1ccccc1F)N1CCC(Oc2ccc(-n3cnnn3)cc2)CC1,?,-13.6%,30.0%,-1.0%,-0.8%
Cc1cc(C=C2C(=O)c3ccccc3C2=O)c(C)n1-c1ccccc1,15.8µM*,?,0.0631µM*,?,0.8%
Cc1c(NC(=O)c2cc(-c3ccc(F)cc3)nc3ccccc23)c(=O)n(-c2ccccc2)n1C,nt,8.2µM*,nt,?,4.0%
Cc1ccc(N2CC(C(=O)Nc3ccc4c(c3)OCO4)CC2=O)cc1C (stereo unspecified),1.3%,18.8%,-8.2%,-2.7%,-101.3%
COc1ccc(-c2cc(C(=O)N3CCN(c4ccccc4)CC3)c3ccccc3n2)cc1OC,15.0%,16.4µM*,11.5%,13µM*,17.7%
O=C(Cn1nnc(-c2ccccc2-n2cnnn2)n1)c1ccccc1,-10.8%,4.2%,28.9%,18.4µM*,-20.1%
CC1=NN(C(=O)COc2ccccc2)C(O)(c2cccnc2)C1 (stereo unspecified),-0.3%,9.7%,4.7%,2.1%,1.5%
O=C1c2cccc3c(N4CCCCC4)ccc(c23)C(=O)N1CCO,-1.1%,?,?,?,?
Cc1ccc2nc(N3CCN(c4cccc(C)c4C)CC3)c3nnnn3c2c1,13.4%,2.0%,9.7%,17.7%,-1.8%
CCOc1cc(/C=N/NC(=O)c2ccccn2)ccc1OC(=O)c1ccc(F)cc1,?,-1.6%,17.8µM*,1.7%,-1.2%
CC(C)COn1c(=S)[nH]c2ccccc2c1=O,10µM*,?,2.24µM*,-2.5%,11.0%
CC1CCN(C(=O)c2cc3nc(-c4ccccc4)cc(-c4ccccc4)n3n2)CC1,7.5%,?,22.7%,16.4µM*,15.5%
COc1cc(/C=N/n2c(COc3ccccc3)n[nH]c2=S)cc(OC)c1OC(C)=O,-12.5%,16.9%,-12.8%,4.1%,-8.2%
c1cncc(CSc2nnc(-c3cccnc3)n2Cc2ccco2)c1,0.5%,-0.7%,4.9%,nt,nt
c1cncc(-c2cncnc2NC2CCNCC2)c1,-5.9%,nt,26.1%,nt,nt
SMILES,VP16 counter,ELG1 repair inh,RORg inh,MCF10A rereplic,SW480 rerep
COc1ccc(CN2CCNC(=O)C2CC(=O)N(C)Cc2nc(C)cs2)c(OC)c1 (stereo unspecified),nt,-0.4%,nt,3.5%,28.4%
CN(C)c1ccc2c(-c3ccccc3)c3ccc(=[N+](C)C)cc-3oc2c1,3.16µM*,nt,?,nt,nt
Cc1cccc(NC(=O)c2nc[nH]c2C(=O)Nc2ccccc2[N+](=O)[O-])c1,5.62µM*,21.9%,4.47µM*,0.2%,-1.2%
O=C(CC12CC3CC(CC(C3)C1)C2)NC(=S)Nc1ccc(CN2CCOCC2)cc1,10µM*,?,1.58µM*,?,?
CCN(CC(=O)Nc1cccc(F)c1)Cc1nc2ccccc2c(=O)[nH]1,?,-6.5%,?,6.7%,-2.9%
Fc1ccccc1-c1n[nH]c(=S)n1/N=C/c1c[nH]c2ccccc12,-2.5%,-4.4%,?,1.1%,-10.0%
CC1=CC(C)(C)NC(=S)N1c1ccc(N(C)C)cc1,nt,nt,nt,3.5%,0.2%
COc1ccc(C2=NOC(COc3ccc4c(C)cc(=O)oc4c3)C2)c(OC)c1 (stereo unspecified),-0.9%,?,?,25.9µM*,11.6µM*
Cn1c(SCC(=O)Nc2ncc(C(F)(F)F)cc2Cl)nnc1-c1ccc(Cl)cc1,11.2µM*,-3.4%,10µM*,-77.0%,-61.0%
CN1CCC(N(C)C(=O)/C(C#N)=C/c2ccc(OC(F)F)cc2)CC1,8.0%,2.2%,3.0%,9.1%,-11.0%
COC(=O)/C=C/c1ccccc1S(=O)(=O)N(Cc1ccccc1)Cc1ccco1,-3.1%,-23.5%,19.0%,2.06µM*,4.11µM*
c1ccc2oc(-c3[nH]ncc3CN3CCC(N4CCSCC4)CC3)cc2c1,-10.4%,-0.5%,34.9%,23.1µM*,-6.3%
CCN(Cc1ccccc1)c1ccc(/C=N/NC(=S)NC(C)C)cc1,1.26µM*,-24.7%,1.26µM*,?,?
O=C(CS(=O)(=O)c1ccc(F)cc1)Nc1nccs1,nt,?,nt,5.4%,-71.2%
CCOC(=O)c1c(C)nc(SCC(N)=O)c(C#N)c1-c1ccccc1,1.7%,-18.1%,-2.5%,-0.4%,-696.2%
CC1(C)CC(=O)C(C(C2=C(O)CC(C)(C)CC2=O)c2ccc([N+](=O)[O-])cc2)C(=O)C1 (stereo unspecified),7.2%,5.3%,35.4%,-2.6%,1.0%
C=CCN1C(=O)/C(=C2/Sc3ccc(OC)cc3N2C)SC1=Nc1cccc(O)c1,-13.4%,?,-10.4%,5.8µM*,?
Cc1nc(SCC(=O)Nc2ccccc2)c2oc3ccccc3c2n1,-8.0%,4.4%,10.9%,11.6µM*,-6.7%
CCn1nnnc1NC(=O)c1cc(Cl)c(OC)c(Cl)c1,-6.3%,0.7%,?,3.0%,-0.5%
COc1ccc(Cl)cc1C1=CC(=O)C[C@H](c2ccc(F)cc2)C1,nt,?,nt,?,-7.3%[9.22 µM]
O=C1C(C=NCCN2CCOCC2)=C(O)c2ccccc21,-2.1%,?,-29.0%,-0.3%,-4.5%
